# Measured values as given in PubChem BioAssay AID738 (SRMLSC, 2007).
# Hit rate of the full screen: of about 98,000 compounds, about 4,900 (5%) were called active. This is one part of a sample in which actives are shown more often than they occur. Rule as the data show it: active = inhibition above about 30%; inactive = the rest.
# Experiment: yeast control strain growth suppression – counter-screen for post-Golgi transport modulator project, primary screen (AID 738)
# Conditions: efflux-deficient yeast background strain, growth absorbance A615, 16 h; at 10 µM; hits give high values
row,Compound,inhibition
1,Cn1nc([N+](=O)[O-])nc1Sc1ccc(C(C)(C)C)cc1,11.6% (inactive)
2,COc1cc(OC)c(C(=O)Nc2ccc(N(C)C)cc2)cc1OC,27.7% (inactive)
3,COc1ccc(NC(=O)C(NC(C)=O)C(=O)NCc2ccccc2Cl)cc1 (stereo not drawn),14% (inactive)
4,O=C(NCc1ccccn1)c1cc(-c2ccccc2Cl)on1,9.87% (inactive)
5,O=C(COc1ccc(/C=N/NS(=O)(=O)c2ccccc2)cc1)NCCc1ccccc1,5.69% (inactive)
6,CCOC(=O)C(C(=O)OCC)C(C#N)c1ccccc1 (stereo not drawn),30.5% (active)
7,COc1ccccc1N1CCN(C(=O)CN(Cc2ccc(Cl)cc2)S(C)(=O)=O)CC1,1.33% (inactive)
8,Cc1cc(C)c2c(-n3cccc3)c(C(=O)NNS(=O)(=O)c3ccc(F)cc3)sc2n1,4.13% (inactive)
9,CCCCCCC(=O)Nc1nc(C)c(-c2csc(Nc3cccc(OC)c3)n2)s1,3.51% (inactive)
10,CNC(=O)CSc1nnnn1-c1ccc(C)cc1C,24.1% (inactive)
11,O=C(NCN1CCN(CCO)CC1)c1cnccn1,-5.66% (inactive)
12,CCN(CC)CCN1C(=O)C(=O)/C(=C(/O)c2cnn(-c3ccccc3)c2C)C1c1cccs1 (stereo not drawn),10.5% (inactive)
13,Cc1cc2cc3c(N)[nH]nc3nc2cc1C,8.93% (inactive)
14,CN1CCN(c2ccc([N+](=O)[O-])c(Sc3nc4ccccc4[nH]3)c2)CC1,7.22% (inactive)
15,COc1ccc(CCNC(=O)c2ccco2)cc1,14.4% (inactive)
16,CCn1c(SCC(=O)Nc2ccc(OC)c(OC)c2)nnc1-c1c[nH]c2ccccc12,7.39% (inactive)
17,CCOC(=O)c1c(CN2CCOCC2)n(-c2ccccc2)c2ccc(O)cc12,45.2% (active)
18,O=C(NCc1cccnc1)c1cccnc1Sc1ccc(Cl)cc1,-2.08% (inactive)
19,CCN(c1ccccc1)S(=O)(=O)c1ccc(NC(=O)C(C)(C)C)cc1,28.9% (inactive)
20,O=C(CN1CCN(c2nc(-c3ccccc3)cs2)CC1)NCc1ccc2c(c1)OCO2,44.6% (active)
21,CCn1c(SCC(=O)c2ccc3ccccc3c2)nnc1-c1cccs1,5.6% (inactive)

row,Compound,inhibition
1,O=C(CCc1ccccc1)NCc1cccnc1,6.95% (inactive)
2,O=C(NC1=NCCS1)[C@H](Cc1ccccc1)N1C(=O)c2ccccc2C1=O,-1.98% (inactive)
3,Cc1ccccc1NC(=S)Nc1cccc([N+](=O)[O-])c1,-0.57% (inactive)
4,c1ccc(CSc2nnc(-c3ccco3)c(-c3ccco3)n2)cc1,21.3% (inactive)
5,CC(=O)N1Cc2ccccc2CC1C(=O)O (stereo not drawn),-1.83% (inactive)
6,Cc1ccc(NC(=O)N2CCC(O)(c3cccnc3)CC2)cc1,-0.9% (inactive)
7,CCOC(=O)C1Cn2c(nc3c(c2=O)C(C)(CC)Cc2ccccc2-3)S1 (stereo not drawn),39.9% (active)
8,Cc1cccc(NC(=S)N2CCC(c3nc4ccccc4s3)CC2)c1,10.4% (inactive)
9,CCC1(CC)Cc2ccccc2-c2nc3ccccc3c(=O)n21,8.32% (inactive)
10,Cc1ccc(NC(=O)C(C)c2cccc(C(=O)c3ccccc3)c2)cc1 (stereo not drawn),9.41% (inactive)
11,Cc1ccc(-n2c(C)cc(/C=N/Nc3ccc([N+](=O)[O-])cn3)c2C)c(C)c1,3.3% (inactive)
12,CCOC(=O)N1CCN(c2c(NCCCN3CCCC(C)C3)c(=O)c2=O)CC1 (stereo not drawn),-0.16% (inactive)
13,COc1ccccc1N1CC(C(=O)Nc2ccc(S(=O)(=O)N3CCOCC3)cc2)CC1=O (stereo not drawn),5.2% (inactive)
14,COc1cc(SC)ccc1C(=O)NCCOc1ccccc1Cl,28.9% (inactive)
15,O=c1oc2c(Cl)cc(Cl)cc2cc1-c1nnc(Nc2ccccc2F)s1,-3.4% (inactive)
16,CN(C)/C=C(\C#N)C(=O)c1cccnc1Oc1cccc(F)c1,10.6% (inactive)
17,Cc1nn(C)cc1/C=C1\CCC/C(=C\c2cn(C)nc2C)C1=O,12.9% (inactive)
18,O=C(CSc1nnc(-c2cccs2)n1Cc1ccccc1)N1CCc2ccccc2C1,40.2% (active)
19,COC(=O)c1sc2ncccc2c1OCc1ccc(Cl)cc1Cl,11.1% (inactive)
20,Cc1ccc(S(=O)(=O)N(CC(=O)N/N=C/c2ccc(F)cc2)c2cccc3cccnc23)cc1,6.82% (inactive)
21,O=c1cc(CSc2ccccn2)nc(N2CCN(c3ccccc3)CC2)[nH]1,8.73% (inactive)

row,Compound,inhibition
1,Cc1ccsc1C(C(=O)NC1CCCCC1)N(C(=O)Cc1cccs1)C1CC1 (stereo not drawn),34.2% (active)
2,O=c1cc(-c2ccccc2)nc(N2CCCCC2)[nH]1,45% (active)
3,Cc1cccc(NC(=O)CN2C(=O)CNC2=O)c1,9.16% (inactive)
4,O=C(NC1CCCCC1)N1CCc2[nH]c3ccccc3c2C1,-9.69% (inactive)
5,N#Cc1ccc(-c2ccc(F)cc2)nc1Sc1ccccc1,8.35% (inactive)
6,COc1cccc(/C=N\Nc2nncc(-c3ccccc3)n2)c1,7.59% (inactive)
7,O=C1OC(c2ccc(Cl)cc2)=N/C1=C\c1cccnc1,-10.4% (inactive)
8,O=c1cc(CN2CCN(c3cccc(Cl)c3)CC2)c2cc3c(cc2o1)CCCC3,1.31% (inactive)
9,c1ccc2c(CSCc3nc4ccccc4[nH]3)cccc2c1,14.3% (inactive)
10,Cc1ccc2c(c1)N(CC(=O)N1CCCc3ccccc31)C(=O)C(C)O2 (stereo not drawn),5.45% (inactive)
11,O=C(OCN1C(=O)c2ccccc2C1=O)/C(=C\c1ccco1)NC(=O)c1ccccc1,-11.4% (inactive)
12,N#Cc1nc(Cc2ccccc2)oc1NCCc1ccccc1,21.1% (inactive)
13,CC(C)NS(=O)(=O)c1ccc(OCC(=O)Nc2ccc3c(c2)OCCO3)cc1,3.4% (inactive)
14,Cn1c(C(=O)NCCCN2CCN(c3cccc(Cl)c3)CC2)cc2c(=O)n(C)c3ccccc3c21,95.8% (active)
15,Cc1[nH]n(-c2cccc(Cl)c2)c(=O)c1-c1ccc(Cl)cc1,55.6% (active)
16,O=C(c1ccco1)N1CCN(C(=O)C2c3ccccc3Oc3ccccc32)CC1,0.85% (inactive)
17,O=C(Nc1ccc(Cl)cc1)N1CCc2[nH]c3ccccc3c2C1,36.5% (active)
18,ONC(=Nc1ccccc1)c1ccccc1Cl,24.2% (inactive)
19,COc1ccc(NC(=S)N2N=CCC2c2ccccc2)cc1 (stereo not drawn),10.8% (inactive)
20,C=CCOc1c2ccc(C(=O)N(CC)c3ccc(OC)cc3)cc2nn1C,7.7% (inactive)
21,COc1ccc(SCc2noc(C(=O)NCC3CCCO3)c2C(=O)O)cc1 (stereo not drawn),0.46% (inactive)
